Compounds with a hit are over-represented: about 2.4% of the library has one in this group of screens.
POLB inh: blocks human DNA polymerase beta activity. P06746. Pol beta primer extension/strand displacement, fluorescence kinetic. Potency, µM (top dose mostly 114 µM), without a hit: at the top dose activity change, negative = inhibition, hits mostly inhibitors. 340,000 tested, 1.3% active; further: on the % scale 0 is the no-effect control and ±100 the full control effect
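Curves were derived by four-parameter Hill fits of normalized qHTS data. The kinetic fluorescent primer-extension read was taken at 0 and 10 min after 50 nM substrate, following a 15 min room-temperature preincubation of 10 nM enzyme with compounds.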
Pol iota inh: DNA polymerase iota (human) inhibition. Q9UNA4. Pol iota fluorescent replication assay, 10 min. Potency, µM (highest dose often 115 µM), without a hit: at the highest dose activity, negative = inhibition, usual class: inhibitors. 390,000 tested, 1% active. AID 588590
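Pol iota at 10 nM preincubated 15 min with compounds at room temperature; reaction started with fluorescent substrate, 50 nM final. Fluorescence read kinetically at 0 and 10 min; buffer-only wells as negative control.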
POLK inh: blocks human DNA polymerase kappa activity | Potency, µM (titrated, usually from 107 µM), inactives show at the highest dose activity, negative = inhibition, hits mostly inhibitors | 400,000 tested, 0.53% active | purified Pol kappa, fluorescent DNA synthesis assay, 10 min; further: on the % scale 0 is the no-effect control and ±100 the full control effect
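Activity was followed as the change in fluorescence between reads at 0 and 10 min after starting the reaction with 50 nM substrate. Beforehand, 10 nM polymerase had been preincubated with compound for 15 min at room temperature.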
POLH inh: DNA polymerase eta (human) inhibition; Q9Y253; recombinant Pol eta, fluorescent DNA replication assay; Potency, µM (titrated, usually from 114 µM), without a hit: top-dose activity change, negative = inhibition, most hits filed as inhibitors; 390,000 tested, 1.2% active; further: on the % scale 0 is the no-effect control and ±100 the full control effect
Target sequence (Q9Y253 whole entry, looked up): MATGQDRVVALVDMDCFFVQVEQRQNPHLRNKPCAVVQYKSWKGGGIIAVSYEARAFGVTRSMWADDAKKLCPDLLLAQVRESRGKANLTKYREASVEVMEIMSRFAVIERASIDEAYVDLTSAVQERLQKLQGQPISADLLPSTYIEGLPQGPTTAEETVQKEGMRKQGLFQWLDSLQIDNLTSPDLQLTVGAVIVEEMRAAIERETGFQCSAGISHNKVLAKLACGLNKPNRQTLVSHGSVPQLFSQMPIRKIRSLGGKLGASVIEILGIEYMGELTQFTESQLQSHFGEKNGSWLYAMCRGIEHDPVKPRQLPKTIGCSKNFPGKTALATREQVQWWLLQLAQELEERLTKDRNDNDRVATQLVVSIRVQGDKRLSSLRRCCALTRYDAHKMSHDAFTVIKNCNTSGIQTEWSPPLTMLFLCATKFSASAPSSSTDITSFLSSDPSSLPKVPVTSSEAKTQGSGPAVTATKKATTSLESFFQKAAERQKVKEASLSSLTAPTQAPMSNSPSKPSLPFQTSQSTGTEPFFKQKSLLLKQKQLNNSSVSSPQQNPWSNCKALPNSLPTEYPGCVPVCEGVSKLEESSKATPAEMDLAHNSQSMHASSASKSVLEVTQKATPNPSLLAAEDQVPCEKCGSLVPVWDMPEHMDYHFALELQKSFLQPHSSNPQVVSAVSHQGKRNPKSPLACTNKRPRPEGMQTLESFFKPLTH
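Pol eta at 10 nM preincubated with compounds 15 min at room temperature; reaction started with fluorescent substrate (50 nM final) and read kinetically at 0 and 10 min.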
WRN inhibitor: inhibitors of human WRN helicase | Q14191 | WRN helicase unwinding, fluorescent forked duplex, kinetic | Potency, µM (highest dose often 114 µM), for inactives: at the highest dose activity change, negative = inhibition, most hits filed as inhibitors | 360,000 tested, 0.46% active | AID 651768; further: on the % scale 0 is the no-effect control and ±100 the full control effect; nearly all actives have a fitted effect of over 55% in size
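Screening of the MLSMR collection measured strand separation of a quenched forked DNA duplex (100 nM) by 20 nM WRN with 2 mM ATP, all final. Compounds were preincubated with enzyme 15 min at room temperature.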
FEN1 inh: inhibitors of human flap endonuclease 1. Recombinant FEN1 flap cleavage, fluorescence, 15 min. Potency, µM (highest dose often 114 µM), for inactives: at the top dose activity change, negative = inhibition, usual class: inhibitors. 390,000 tested, 0.35% active. AID 588795; further: on the % scale 0 is the no-effect control and ±100 the full control effect; nearly all actives have a fitted effect of over 65% in size
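Concentration–response screening of FEN1 (10 nM): 15 min compound preincubation at room temperature, reaction started with 50 nM substrate and read at 0 and 15 min. Corrected, normalized data were fitted by a four-parameter Hill equation.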
Starred values were filed as active, the others as inactive; ? = inconclusive; . = not tested or not shown; [ ] = dose if it differs, or a comment. The call rests on the fitted dose curve; in most records, active means well fitted curve in the direction sought with a large enough effect; inconclusive means small, poorly fitted or top-dose-only effect, or another doubt; inactive means no such curve, though single readings can be large; an effect the other way counts as inactive or inconclusive. Potency means the concentration at half of the fitted maximal effect.

SMILES	POLB inh	Pol iota inh	POLK inh	POLH inh	WRN inhibitor	FEN1 inh
C[C@@H]1[C@H](c2ccccc2)OCCS(=O)(=O)N1Cc1ccccc1Br	.	2.9%	-16.5%	.	.	-24.8%
CC1CCN(c2ccc(C(=O)O)cc2N)CC1	?	?	-17.3%	17.8µM*	-13.4%[57.1 µM]	-8.3%
O=c1[nH]c2cnccc2n1-c1ccccc1	29.0%	12.8%	-17.2%	-12.9%	8.8%	6.6%
O=C(N/N=C/c1cccc(O)c1)c1ccc(NC(=O)C2CCCCC2)cc1	31.6µM*	?	-14.7%	4.9%	-16.2%	-4.3%
CC(C)C[C@H](NC(=O)CNC(=O)[C@H](C)NC(=O)[C@H](CC(C)C)NC(=O)[C@H](CCCNC(=N)N)NC(=O)[C@H](Cc1cnc[nH]1)NC(=O)[C@@H](NC(=O)[C@@H](N)C(C)C)[C@@H](C)O)C(=O)N[C@@H](CC(C)C)C(=O)N[C@@H](CO)C(=O)N[C@@H](CCCNC(=N)N)C(=O)N[C@@H](CO)C(=O)NCC(=O)NCC(=O)N[C@H](C(=O)N[C@H](C(=O)N[C@@H](CCCCN)C(=O)N[C@@H](CC(N)=O)C(=O)N[C@@H](CC(N)=O)C(=O)N[C@@H](Cc1ccccc1)C(=O)N[C@H](C(=O)N1CCC[C@H]1C(=O)N[C@H](C(=O)N[C@@H](CC(N)=O)C(=O)N[C@H](C(=O)NCC(=O)N[C@@H](CO)C(=O)N[C@@H](CCCCN)C(=O)N[C@@H](C)C(=O)N[C@@H](Cc1ccccc1)C(N)=O)C(C)C)[C@@H](C)O)C(C)C)C(C)C)C(C)C	.	.	12.6%[60.1 µM]	.	.	.
O=C1C(=O)c2cccnc2-c2ncccc21	.	.	.	.	17.8µM*	.
O=C(CSc1ncccc1-c1nc2ccccc2[nH]1)NCc1ccco1	31.6µM*	?	50.1µM*	25.1µM*	?	?
Cc1ccc(CNC(=O)c2ccc3c(=O)n(CCCN4CCCC4=O)c(=S)[nH]c3c2)cc1	31.6µM*	29.1%	-7.8%	3.9%	-2.7%	-11.0%
Nc1ccc(/C=C/c2cccc3cccnc23)cc1	.	11.7%	-9.4%	.	.	0.0%
COc1ccccc1OCC(=O)Nc1ccc2c(c1)OCO2	50.1µM*	?	-25.1%	?	?	-17.6%
Cc1ccc(S(=O)(=O)N(CC(=O)Nc2ccc3c(c2)OCO3)c2ccc(C)c(Cl)c2)cc1	26.1%	0.4%	-6.1%	-23.6%	.	?
NC(=O)CC[C@@H]1NC(=O)[C@H](CO)NC(=O)c2cc([N+](=O)[O-])cc(I)c2NCCC[C@@H](C(N)=O)NC(=O)[C@H](Cc2ccc(O)cc2)NC1=O	-0.4%	?	-12.4%	89.1µM*	-18.8%	-10.2%
COc1cc(OC)cc(OC(=O)c2ccc3c(=O)n4c(nc3c2)CCC4)c1	.	39.8µM*	-25.1%	39.8µM*	-1.6%[11.6 µM]	-5.8%
O=C(Cc1ccc(S(=O)(=O)N2CCCC2)s1)Nc1nc2c(s1)CCCC2	?	?	-26.6%	17.8µM*	-21.8%	-19.4%
O=c1c(-c2cc(F)cc(F)c2)nc2cncnc2n1Cc1ccc(F)cc1	.	.	-10.9%[60.1 µM]	.	.	.
CC(=O)Nc1ccc(S(=O)(=O)N/N=C/c2ccc(C)o2)cc1	?	25.1µM*	-14.4%	?	-2.8%	18.6%
C=C1NN(CC2CC2)C(=O)N1c1ccc(OCc2ccccc2)cc1	.	5.5%	-4.3%	.	.	11.9%
CN(N=O)c1ccc2c(c1)Cc1ccccc1-2	.	21.3%	5.6%	.	.	12.9%
CCc1ccc(C=O)cc1	.	30.8%	5.1%	.	.	-3.8%
OCCNC(=S)Nc1ccc2nsnc2c1	0.7%	20µM*	-6.5%	-17.0%	5.8%	-6.8%
O=C(c1ccco1)N1CCN(/C=C2\Nc3ccccc3C(=O)N2c2ccc(F)cc2)CC1	.	22.4%	4.9%	.	.	2.5%
COc1ccccc1N1CC(C(=O)Nc2ccc(S(=O)(=O)N3CCCC3)cc2)CC1=O (configuration not stated)	.	?	-2.2%	-5.7%	1.8%	-7.3%
O=C1NNC(c2ccccc2)=N/C1=C\c1ccccc1	-1.6%	?	-15.7%	-19.0%	0.7%	10.4%
CCOc1cc([N+](=O)[O-])cc(/C=C2/NC(=O)N(Cc3ccccc3F)C2=O)c1O	?	?	?	50.1µM*	-1.2%[11.6 µM]	-25.9%
COc1cc(C2C(C#N)=C(N)OC3=C2C(=O)CCC3)c([N+](=O)[O-])cc1OC (configuration not stated)	2.0%	7.08µM*	89.1µM*	20µM*	?	?
SMILES	POLB inh	Pol iota inh	POLK inh	POLH inh	WRN inhibitor	FEN1 inh
Cc1cc(SCC(=O)N/N=C/c2ccc(O)c(O)c2)c(C)cc1Br	15.8µM*	?	-21.3%	-21.2%	-16.7%	-22.4%
Cc1ccc(C)c(Nc2nn3c(=O)c4ccc(C(=O)NCc5cccs5)cc4nc3s2)c1	11.2µM*	-10.3%	4.0%[60.1 µM]	?	.	-25.8%
C1=Cc2ccccc2/C1=C\c1ccc2c(c1)OCO2	.	-18.8%	-17.8%	.	.	-23.6%
Cc1ccc(C(=O)N/N=C/c2cccc(OC(=O)/C=C/c3ccco3)c2)cn1	20µM*	?	-36.2%	?	-4.9%[57.1 µM]	-1.0%
O=C(CSc1ccccc1F)NC(=O)NCc1ccco1	10µM*	?	-24.1%	?	4.4%[11.6 µM]	-1.0%
O=C(N/N=C/c1cccs1)c1cc(-c2ccc(Cl)s2)[nH]n1	44.7µM*	?	-25.6%	?	-5.3%[11.6 µM]	-3.0%
COC(=O)C[C@H]1c2cc(F)ccc2S(=O)(=O)N1C1CC1	.	26.2%	-9.6%	.	.	-6.1%
CCOc1nc(C#N)nc(N2CCOCC2)n1	.	10.0%	-4.4%	.	.	-14.3%
C[C@H]([C@H](C)N1CC(=O)NC(=O)C1)N1CC(=O)NC(=O)C1	.	.	17.9%[60.1 µM]	.	.	.
CCC(=O)N(CCC(c1ccc(C)cc1)c1ccco1)Cc1ccco1 (configuration not stated)	25.1µM*	44.7µM*	?	?	?	-20.4%
Cc1sc2nc(SCC(=O)Nc3ccc(Cl)c(C(=O)O)c3)[nH]c(=O)c2c1C	.	32.5%	-11.3%	-12.4%	-5.7%	-4.0%
CC1CC=CC2C1C(=O)N(Cc1ccccc1)C2c1ccc(C(F)(F)F)cc1 (configuration not stated)	.	-15.2%	3.4%	.	.	-3.3%
Cc1ccc(N=Nc2c(N)[nH]n3c(=O)cc(-c4ccccc4)nc23)cc1	6.3%	9.8%	-12.1%	-11.4%	-23.1%	-14.6%
O=C(N/N=C/c1ccc(O)cc1O)c1ccc(NC(=O)C2CCCCC2)cc1	-5.1%	?	-7.7%	35.5µM*	-5.1%[11.6 µM]	4.7%
O=C(O)c1c(Cl)c(Cl)c(Cl)c(Cl)c1-c1c2cc(I)c(=O)c(I)c-2oc2c(I)c(O)c(I)cc12	.	.	11.9µM*	.	.	.
CC(I)CCC(C)[n+]1cccc(I)c1 (configuration not stated)	.	24.2%	-14.2%	.	.	-1.6%
Cc1ccccc1NC(=O)C(=Cc1ccc(C(=O)O)cc1)C(=O)Nc1ccccc1C	5.2%	?	-3.1%	56.2µM*	-18.6%	-2.4%
CC(C)C(=O)NC(C)C(c1cccs1)N1CCN(c2ccccc2)CC1 (configuration not stated)	20µM*	8.2%	-5.5%	-5.5%	9.3%	14.9%
O=C(CSc1nnc(-c2ccco2)o1)N1CCN(c2ccccc2)CC1	?	66.9%	3.3%	-6.4%	-30.5%	4.0%
O=C(Nc1ccc2c(c1)OCO2)C1COc2ccccc2O1 (configuration not stated)	13.5%	35.7%	-8.6%	-4.6%	1.3%	-12.2%
CCc1ccc2c(c1)cc(CN(C(=S)Nc1cccc(C)c1)C1CC1)c1nnnn12	2.4%	100µM*	-13.6%	1.6%	-2.1%[57.1 µM]	-1.3%
C[N+]1(CC(=O)c2ccccc2)CCc2ccccc2C1 (configuration not stated)	.	-13.5%	-4.5%	.	.	19.0%

Bioassay records as filed in PubChem BioAssay.
